The source of these data is PubChem BioAssay (NCATS).

Records with an inconclusive call do not appear. A number with no mark means an inactive call. Active and inactive are the calls of the source. Calls come from the whole dose curve; as a rule, active = well fitted cell-killing curve with a large enough effect; inconclusive = small, poorly fitted or top-dose-only effect; inactive = flat fitted curve, though single readings scatter. Numbered stars: 1 amine (or outer) side, 2 acyl side, 3 side chain; on linkers, the order of the positions; unused ones are H or OH. Bridge positions count the residues as written; N and C are the ends. Square brackets hold non-standard residues; d marks the D form. Peptide text beside a SMILES is read from it. I, II: the chains in the order shown. Actinocin(9to1) = Cc1c2oc3c(C)ccc(C(=O)[*:1])c3nc-2c(C(=O)[*:2])c(N)c1=O; aThr = C[C@H](O)[C@H](N)C(=O)O; NMeV = CN[C@H](C(=O)O)C(C)C; Sar = CNCC(=O)O
% is set by controls: 0 for no effect and ±100 for the full control effect; potency is the fitted concentration of half-maximal effect.

This assay is described as follows: Vero cells viability qHTS for Zika virus inhibitors (AID 1347167). Conditions: cytotoxicity counter-screen (Zika); series mostly up to 45.9 µM; activity change, negative = cytotoxicity: at the top concentration. The source says:
Avindra Nath, Ph.D., National Institute of Neurological Disorders and Stroke (NINDS), Bethesda, MD
Radhakrishnan Padmanabhan, Ph.D., Georgetown University (GU), Washington D.C.
Zika Virus causes congenital defects, including microcephaly and is associated with Guillain-Barre syndrome, eningoencephalitis and myelitis in infected adult. […] Using a target-based approach, we hope to establish a screening paradigm to uncover novel, cell-active NS2B-NS3 protease (Zika Virus) specific inhibitors from NCATS' collection of small molecules using qHTS.
Four assay panel was created to identify potential Zika Virus inhibitors. Namely, (1) GU unlinked NS2B-NS3 AMC tagged protease qHTS, (2) GU unlinked NS2B-NS3 Rhodamine tagged protease qHTS, (3) NINDS linked NS2B-NS3 AMC tagged protease qHTS, (4) NINDS linked NS2B-NS3 Rhodamine tagged protease qHTS. Identified inhibitors were screened against the Vero and HepG2 cell viability assays using CellTiter Glo to exclude cytotoxic compounds.
Early Translation Branch (ETB)
National Center for Advancing Translational Sciences (NCATS), Rockville, MD
National Institute of Health (NIH), Bethesda, Maryland
Vero and HepG2 Cell Viability Assay:
Vero and HepG2 cell cytotoxicity were determined using a luminescent readout with CellTiter Glo reagent (Promega, Madison, WI), which is based on measuring the ATP content within cells. Briefly, 4 microL of Vero or HepG2 cells at 2.5 x 10^5 cells/mL in DMEM containing 4% FBS were dispensed into 1536-well solid bottom tissue treated white plate using a Multidrop Combi dispenser (Thermo Scientific). Plates were incubated at 37 degrees C, 95% humidity, and 5% CO2 overnight to allow for cell attachment. Compounds were dissolved in DMSO at different concentrations and transferred via pintool (Wako Automation), for a final concentration of 0.029 µM - 57 microM. Plates were again incubated for 24 to 48 hours, followed by a 2 microL addition of CellTiter Glo. Finally, plates were incubated for 30 minutes at 37 degrees C and 5% CO2 before being read on a ViewLux (Perkin Elmer) for luminescence.
(In general: In qHTS, concentration-response curves come from the screen itself.)
`O=C(O)c1ccc(O)c2ncc(N3CCCN(CCc4cccc5ccccc45)CC3)cc12`: the “activity change, negative = cytotoxicity” value is -10.1%.
As to `CC[C@H](C)[C@H]1O[C@]2(CC[C@@H]1C)C[C@@H]1C[C@@H](C/C=C(\C)[C@@H](O[C@H]3C[C@H](OC)[C@@H](O[C@H]4C[C@H](OC)[C@@H](O)[C@H](C)O4)[C@H](C)O3)[C@@H](C)/C=C/C=C3\CO[C@@H]4[C@H](O)C(C)=C[C@@H](C(=O)O1)[C@]34O)O2`, the “activity change, negative = cytotoxicity” value was -4.94%.
Still for that read-out and setting: the value for `CCOc1ccc(C2C(=O)N(C3CCCCCC3)CC(=O)N2CCc2ccc(Cl)cc2)cc1OC` (stereo not given) was -0.76%; that for `C=NC(C(=O)N[C@H]1C(=O)N2C1SC(C)(C)C2C(=O)O)c1ccccc1` (stereo not given in full) was -0.393%; that for `CC(C)C[C@@H](NC(=O)[C@H](Cc1ccccc1)NC(=O)c1cnccn1)B(O)O` was -20.9% [at 91.6 µM].
`CCOc1nc2cccc(C(=O)OC(C)OC(=O)OC3CCCCC3)c2n1Cc1ccc(-c2ccccc2-c2nn[nH]n2)cc1` (stereo not given): the “activity change, negative = cytotoxicity” value was -12.6%.
Same read-out and setting: the value for `O=C(O)c1cc(NCc2cc(O)ccc2O)ccc1O` was -3.68%; that for `CC1(C(=O)O)NCCc2cc(O)c(O)cc21` (stereo not given) was 0.123%; that for `C=CC(C)(C)c1[nH]c2ccccc2c1C1=C(O)C(=O)C(c2c[nH]c3c(CC=C(C)C)cccc23)=C(O)C1=O` was -1.07%.
On to `CCN(CC)c1ccc(/C=N/NC(=O)c2ccc(O)cc2)cc1`, for which the “activity change, negative = cytotoxicity” value is -2.72%.
The same measure, in the same setting: the value for `CN(C)[C@@H]1C(=O)C(C(=O)NCN2CCCC2)=C(O)[C@@]2(O)C(=O)C3=C(O)c4c(O)cccc4[C@@](C)(O)[C@H]3C[C@@H]12` was -7.49%; that for `CN(Cc1ccc(C(=O)O)cc1)c1ccc(OCc2c(-c3c(Cl)cccc3Cl)noc2C2CC2)nc1C(F)(F)F` was -1.47%.
With `CC1CCN(C(c2ccc(F)cc2)c2ccc(C(C)C(=O)O)cc2-c2ccc(C(F)(F)F)cc2)CC1` (stereo not given), the Potency was 18.6 µM (active).
Take `CC1O[C@@H](O[C@@H]2C(O)C[C@H](O[C@@H]3C(O)C[C@@H](OC4CC[C@@]5(C)C6CC(O)[C@@]7(C)C(C8=CC(=O)OC8)CC[C@@]7(O)C6CC[C@@H]5C4)OC3C)OC2C)CC(O)[C@H]1O` (stereo not given in full): the “activity change, negative = cytotoxicity” value was -6.52%.
On to `CCOc1ccc(C2C(=O)N(C3CCCCC3)CC(=O)N2Cc2ccc(F)cc2)cc1OC` (stereo not given), for which the “activity change, negative = cytotoxicity” value is -1.7%.
In the case of `Cc1cc(C)cc(C(=O)N(C)[C@H](Cc2ccc(-c3ccccc3)cc2)C(=O)N[C@@H](Cc2c[nH]c3ccccc23)C(=O)O)c1`, the “activity change, negative = cytotoxicity” value is -3.27%.
Still for that read-out and setting: the value for `Nc1ncnc2c1ncn2[C@@H]1O[C@H](CSCC[C@H](N)C(=O)O)[C@@H](O)[C@H]1O` was -3.49%.
Same read-out and setting: with `COc1ccccc1N1CCN(CCn2c(=O)c3c(c4ccccc4n3C)n(C)c2=O)CC1` the figure was -1.81%; with `CCCCOc1ccc(C2C(=O)N(C3CCCCC3)CC(=O)N2C2CCCCC2)cc1` (stereo not given), -4.76%; with `CC1OC(OC2C(O)CC(OC3C(O)CC(OC4CCC5(C)C(CCC6C5CC(O)C5(C)C(C7=CC(=O)OC7)CCC65O)C4)OC3C)OC2C)CC(O)C1O` (stereo not given), -3.69% [at 91.6 µM].
For the molecule `CC[C@@H]1O[C@]2(C=C[C@@H]1C)C[C@H]1C[C@H](CC=C(C)[C@@H](O[C@@H]3C[C@H](OC)[C@H](O[C@@H]4C[C@H](OC)[C@H](O)[C@H](C)O4)[C@H](C)O3)[C@@H](C)C=CC=C3CO[C@@H]4[C@@H](O)C(C)=C[C@@H](C(=O)O1)[C@]34O)O2`, the “activity change, negative = cytotoxicity” value was 0.358% [at 26.9 µM].
For the molecule `Cc1c(-c2ccc(O)cc2)nn(-c2ccc(O)cc2)c1-c1ccc(OCCN2CCCCC2)cc1`, the “activity change, negative = cytotoxicity” value is -5.98%.
For the molecule `CN(Cc1cnc2nc(N)nc(N)c2n1)c1ccc(C(=O)NC(CCC(=O)O)C(=O)O)cc1` (stereo not given), the “activity change, negative = cytotoxicity” value is -1.64%.
On to `CC1(COc2ccc(C[C@H]3SC(=O)NC3=O)cc2)CCCCC1`, for which the “activity change, negative = cytotoxicity” value was -10.8%.
With `CCOC(=O)O[C@H](C)OC(=O)C1N2C(=O)[C@H](NC(=O)[C@H](N)c3ccccc3)C2SC1(C)C` (stereo not given in full), the “activity change, negative = cytotoxicity” value is -4.3%.
On the same count and under the same terms, the value for `C[C@H]1O[C@@H](O[C@H]2[C@@H](O)C[C@H](O[C@H]3[C@@H](O)C[C@H](O[C@H]4CC[C@]5(C)C6C[C@@H](O)[C@]7(C)[C@@H](C8=CC(=O)OC8)CC[C@]7(O)C6CC[C@@H]5C4)O[C@@H]3C)O[C@@H]2C)C[C@H](O)[C@@H]1O` (stereo not given in full) was -7.96%.
Turning to `Oc1cc2ccccc2c2ccccc12`, the Potency was 19 µM (active).
Turning to `CCCCc1nn(-c2ccccc2C(F)(F)F)c(=O)n1Cc1ccc(-c2ccccc2S(=O)(=O)NC(=O)c2sccc2C)cc1`, the “activity change, negative = cytotoxicity” value is 0.821%.
For the molecule `Cc1ccc2c(=O)c3ccccc3n(CCCN)c2c1C`, the “activity change, negative = cytotoxicity” value is -8.99%.
In the case of `COc1ccc(-c2nc(C(=O)N3CCN(C)CC3)sc2-c2ccc(OC)cc2)cc1`, the “activity change, negative = cytotoxicity” value is -3.27%.
`CS(=O)(=O)c1ccc(-c2cn3ccccc3n2)cc1`: the “activity change, negative = cytotoxicity” value was -11.6%.
For the molecule `CN1CCN(C(=O)CCN2C(=O)/C(=C\c3ccccc3F)SC2=S)CC1`, the “activity change, negative = cytotoxicity” value is -2.57% [at 91.6 µM].
As for `Nc1ncnc2c1ncn2[C@@H]1O[C@H](C[C@@H](N)CC[C@H](N)C(=O)O)[C@@H](O)[C@H]1O`, the “activity change, negative = cytotoxicity” value is -4.87%.
Take `C[S+](CC[C@H](N)C(=O)O)C[C@H]1O[C@@H](n2cnc3c(N)ncnc32)[C@H](O)[C@H]1O` (stereo not given in full): the “activity change, negative = cytotoxicity” value was -5.7%.
Regarding `CC(C)=CCCC1(C)C=Cc2c(O)c3c(c(CC=C(C)C)c2O1)OC12C(=CCCC1C(C)(C)O[C@@]2(C/C=C(\C)C(=O)O)C(=O)O)C3=O` (stereo not given in full), the “activity change, negative = cytotoxicity” value was -1.09%.
In the case of `Cc1c2oc3c(C)ccc(C(=O)N[C@@H]4C(=O)N[C@@H](C(C)C)C(=O)N5CCC[C@@H]5C(=O)N(C)CC(=O)N(C)[C@@H](C(C)C)C(=O)O[C@H]4C)c3nc-2c(C(=O)N[C@@H]2C(=O)N[C@@H](C(C)C)C(=O)N3CCC[C@@H]3C(=O)N(C)CC(=O)N(C)[C@@H](C(C)C)C(=O)O[C@H]2C)c(N)c1=O` (I: [aThr]V[dP][Sar][NMeV] / II: [aThr]V[dP][Sar][NMeV]; ester I:1-I:C, II:1-II:C; linker I:N-II:N via Actinocin(9to1)), the “activity change, negative = cytotoxicity” value is -4.47%.
Consider `O=C1c2cccc3c2[C@@H](CCC3)CN1[C@@H]1CN2CCC1CC2`, for which the “activity change, negative = cytotoxicity” value was -4%.
For the molecule `COc1ccc(-c2nc3cc(F)ccc3s2)cc1OC`, the activity change, negative = cytotoxicity was -2.06% [at 4.93 µM].
Consider `Cc1c2ccccc2c(CSC(=N)N)c2ccccc12`, for which the “activity change, negative = cytotoxicity” value is -0.867%.
`O=C1c2c(O)ccc([N+](=O)[O-])c2C(=O)c2c([N+](=O)[O-])ccc(O)c21`: the “activity change, negative = cytotoxicity” value is -15.6% [at 91.6 µM].
